DRD3 antagonist – qHTS of D3 Dopamine Receptor Antagonist: qHTS; AID 652054, 2013; 360,000 tested, 2.5% active; D(3) dopamine receptor (Homo sapiens), P35462; max response, negative = inhibition, %; D3R cells, DiscoveRx beta-arrestin luminescence, antagonist mode; hits give low values; in the data active = max response below about -50%; inconclusive = no clear call, values can overlap the other calls; note: % is set by controls: 0 for no effect and ±100 for the full control effect
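Cells plated overnight at 1500 cells/well, then exposed to library compounds with dopamine controls for 90 minutes at 37 degrees C. DiscoveRx reagent added for 30–60 minutes at room temperature; luminescence read, quantitative HTS format.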
D1 PAM – Potentiators of Human D1 Dopamine Receptor: qHTS; 360,000 tested, 0.036% active; D(1A) dopamine receptor (Homo sapiens), P21728; HEK293 TREx D1 cells, calcium flux, dopamine EC20 potentiation; potentiation, % at 10 µM; in the data active = potentiation above about 30%; note: 0% is about no effect
Target sequence (P21728 whole entry, looked up): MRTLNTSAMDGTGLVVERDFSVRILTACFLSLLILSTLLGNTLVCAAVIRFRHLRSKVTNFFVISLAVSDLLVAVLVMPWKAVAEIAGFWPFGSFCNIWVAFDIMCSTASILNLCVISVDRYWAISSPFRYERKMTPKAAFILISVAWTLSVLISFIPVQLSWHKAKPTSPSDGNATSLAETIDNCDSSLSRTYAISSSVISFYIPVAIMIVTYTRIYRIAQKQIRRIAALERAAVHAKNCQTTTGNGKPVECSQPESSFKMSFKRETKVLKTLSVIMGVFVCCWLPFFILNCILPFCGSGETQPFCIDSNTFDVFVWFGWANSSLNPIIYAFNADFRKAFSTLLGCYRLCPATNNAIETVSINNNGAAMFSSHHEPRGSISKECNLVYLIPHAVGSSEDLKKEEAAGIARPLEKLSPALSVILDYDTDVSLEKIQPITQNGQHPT
D1 agonist – Allosteric Agonists of the Human D1 Dopamine Receptor: qHTS; D(1A) dopamine receptor (Homo sapiens), P21728; 360,000 tested, 1% active; HEK293 T-REx D1 cells, calcium flux, agonist mode; activation, % at 2 µM; in the data active = activation above about 30%; note: 0% is about no effect
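Tetracycline-induced HEK293 TREx D1 cells, force-coupled to calcium signalling, were dye-loaded with a no-wash calcium kit. Compound was pin-added after a 10 s baseline. Fluorescence was read kinetically at 1 cycle/s for 180 s, with calcium rises flagged as agonism.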
D3 ag – qHTS of D3 Dopamine Receptor Agonist: qHTS; D(3) dopamine receptor (Homo sapiens), P35462; D3R DiscoveRx beta-arrestin cells, luminescence, 90 min; max activation, %; 410,000 tested, 0.58% active; AID 652048, 2013; in the data active = max activation above about 30%; note: 0% is about no effect
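Agonist mode: compounds and dopamine controls were applied to plated cells for 90 min at 37 degrees C after an overnight attachment at 1500 cells/well. Luminescent read-out followed 30 - 60 minutes at room temperature with DiscoveRx detection reagent.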
D1 antag – Antagonist of Human D 1 Dopamine Receptor: qHTS. HEK293 TREx D1 cells, calcium flux, dopamine EC80; hits give low values. AID 504652, 2011. 360,000 tested, 3.2% active. activity change, negative = inhibition, % at 10 µM; in the data active = activity change below about -30%; note: % is set by controls: 0 for no effect and ±100 for the full control effect
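Kinetic fluorescence of a calcium dye serves as the read-out. D1-expressing Hek293 Trex cells, induced overnight at 30 C, are exposed to compound for 180 s before an EC80 dopamine addition, then read 180 s further.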
An asterisk follows results filed as active. Compounds with a hit are over-represented: about 6.1% of the library has one in this group of screens.

What do the screens show for `COc1ccc(OCCCCn2c(C3CC(=O)N(c4cccc(Cl)c4)C3)nc3ccccc32)cc1` (stereo unspecified)?
D1 PAM: -2; D1 agonist: 18; D3 ag: -12; D1 antag: -12

Results for O=C(NCCc1ccc(Cl)cc1)c1c2c(nc3ccccc13)C(=O)N(C1CCCCC1)C2 ?
D1 PAM: -6; D1 agonist: 2; D3 ag: 0; D1 antag: 8

Results for CC(C)N1CCc2c(sc(NC(=O)c3ccc4ccccc4c3)c2C(N)=O)C1 ?
DRD3 antagonist: -17; D1 PAM: -3; D1 agonist: 24; D3 ag: -11; D1 antag: -10

What do the screens show for `CCCCN(CCCNC(=O)C1CCN(S(=O)(=O)N2CCOCC2)CC1)c1ccccc1`?
DRD3 antagonist: 20; D1 PAM: -4; D1 agonist: 3; D3 ag: 0; D1 antag: -35*

What do the screens show for `CN(C)CCCNc1oc(-c2ccccc2Cl)nc1S(=O)(=O)c1ccc(F)cc1`?
DRD3 antagonist: -61*; D1 PAM: -6; D1 agonist: 15; D3 ag: -23; D1 antag: -15

How did Cc1nc(N2CCN(Cc3ccc4c(c3)OCO4)CC2)c2cc(-c3ccccc3)sc2n1 do in these assays?
DRD3 antagonist: 5; D1 PAM: 0; D1 agonist: 3; D3 ag: -25; D1 antag: 29

What do the screens show for `COc1ccc(C(=O)Nc2oc(-c3ccccc3)c(-c3ccccc3)c2C#N)cc1`?
DRD3 antagonist: -64*; D1 PAM: -3; D1 agonist: 1; D3 ag: -17; D1 antag: 3

What do the screens show for `CC(C(=O)Oc1ccc2c(c1)OCO2)N1C(=O)c2ccccc2C1=O` (stereo unspecified)?
D1 PAM: -8; D1 agonist: 9; D1 antag: -40*

Results for CC(C)[C@H]1CN=C2N(CCNC(=O)CCC3CCCCC3)[C@H](Cc3ccc(O)cc3)CN21 ?
DRD3 antagonist: -83*; D1 PAM: 1; D1 agonist: 6; D3 ag: -62; D1 antag: -9

What do the screens show for `CCCCN(C)S(=O)(=O)c1ccc(C(=O)N(CCN(C)C)c2nc3ccc(C)cc3s2)cc1`?
DRD3 antagonist: -1; D1 PAM: -9; D1 agonist: 2; D3 ag: -3; D1 antag: -39*

Results for COc1ccccc1N1CCN(c2ncnc3c2nnn3C)CC1 ?
D1 PAM: -1; D1 agonist: 11; D3 ag: -17

Results for C=CCNC(=O)/C(C#N)=C/c1c(N2CCN(c3cccc(Cl)c3)CC2)nc2c(C)cccn2c1=O ?
DRD3 antagonist: -59*; D1 PAM: -10; D1 agonist: 3; D3 ag: -33; D1 antag: -14

Results for COC(=O)c1ccc(-n2ccnc2)cc1 ?
DRD3 antagonist: -4; D1 PAM: -1; D1 agonist: 4; D3 ag: 1; D1 antag: -22

How did CCN(CC)S(=O)(=O)c1nnc(NC(=O)c2ccc(C(C)C)cc2)s1 do in these assays?
D1 PAM: -1; D1 agonist: 0; D3 ag: -10; D1 antag: 1

Results for Cc1ccc(C(=O)NCc2ccco2)cc1[N+](=O)[O-] ?
DRD3 antagonist: -7; D1 PAM: -3; D1 agonist: 0; D3 ag: 1; D1 antag: -37*

What do the screens show for `O=C(C[n+]1ccccc1)N/N=C/c1cc(Br)ccc1O`?
DRD3 antagonist: -89*; D1 PAM: -2; D1 agonist: 1; D3 ag: -2; D1 antag: 2

What do the screens show for `CC(N)c1csc(NC(=O)Nc2cccc(C(F)(F)F)c2)n1` (stereo unspecified)?
DRD3 antagonist: -54*; D3 ag: -19

Results for Cc1ccccc1N1C(=O)CC(Nc2ccc3c(c2)OCO3)C1=O (stereo unspecified) ?
DRD3 antagonist: -12; D1 PAM: -3; D1 agonist: 7; D3 ag: 4; D1 antag: -4

How did C=CC1=C(C(=O)O)N2C(=O)[C@@H](NC(=O)/C(=N/OCC(=O)O)c3csc(N)n3)[C@H]2SC1 (stereo in doubt) do in these assays?
D3 ag: 1

Results for CCN(CC)S(=O)(=O)c1ccc2c(c1)N(CC(=O)Nc1ccc(C)cc1C)C(=O)C1CCCN21 (stereo unspecified) ?
D1 PAM: -4; D1 agonist: 3; D3 ag: 3; D1 antag: -17

Results for COc1cccc(CNCc2ccc(OC)c3ccccc23)c1OC ?
DRD3 antagonist: 3; D1 PAM: -9; D1 agonist: 50*; D3 ag: -11; D1 antag: -41*

Results for COc1ccc(C(=O)NCc2ccccc2CN2CCCC2)cc1S(=O)(=O)N1CCOCC1 ?
DRD3 antagonist: 2; D1 PAM: -19; D1 agonist: 1; D3 ag: -5; D1 antag: -57*

Results for COc1ccccc1C(=O)Nc1nc2nc(C)c(Cc3ccccc3)c(=O)n2[nH]1 ?
D1 PAM: -1; D1 agonist: 0; D3 ag: -7; D1 antag: 6

What do the screens show for `Fc1ccc(-c2cc(C(F)(F)F)nc(NCC3CCCO3)n2)cc1` (stereo unspecified)?
DRD3 antagonist: 0; D1 PAM: 2; D1 agonist: 32*; D3 ag: -16; D1 antag: 42

What do the screens show for `CCc1ccccc1NC(=O)c1cccc(NC(=O)/C=C/c2ccco2)c1`?
DRD3 antagonist: 10; D1 PAM: -18; D1 agonist: 9; D3 ag: 7; D1 antag: -36*

Results for O=S(=O)(NCCc1c[nH]c2ccccc12)c1ccccc1 ?
DRD3 antagonist: 5; D1 PAM: -6; D1 agonist: 20; D3 ag: 17; D1 antag: -36*

How did CC(C)(CN1CCN(Cc2ccccc2)CC1)NS(=O)(=O)c1ccc(Cl)cc1 do in these assays?
DRD3 antagonist: -61*; D1 PAM: 5; D1 agonist: 10; D3 ag: -18; D1 antag: -22

Results for COc1ccc(OC)c(/C=C2\S/C(=N/NC(=O)c3ccc4ccccc4c3)NC2=O)c1 ?
DRD3 antagonist: 2; D1 PAM: -2; D1 agonist: 6; D3 ag: 1; D1 antag: -22

How did COc1ccccc1NC1=C(Cl)C(=O)N(C2CCCCC2)C1=O do in these assays?
DRD3 antagonist: 9; D1 PAM: -2; D1 agonist: 1; D3 ag: -2; D1 antag: -88*

Bioassay records from PubChem BioAssay.
